A selection: hits, their analogues and other compounds. The true share with any hit is near 2.3%.
697 NFkB inh = lowers PMA/ionomycin-induced NF-kB signal in 697 B cells; inhibition, % at 4 µM; AID 435022; 0.33% of 330,000 active; 697 B-cell NF-kB luciferase reporter, 16 h; in the data active = inhibition above about 35%
aSyn UTR inh = 5' untranslated region of α-synuclein, MLPCN primary screen; alpha-synuclein 5'UTR reporter, inhibitor activity; inhibition, % (tested at 7.5 µM); 0.82% of 300,000 active; AID 1813; in the data active = inhibition above about 60%; inconclusive = no clear call, values can overlap the other calls;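 also: H4 neuroglioblastoma cells stably carrying SNCA 5'UTR luciferase fusion; 0% = DMSO wells and 100% = positive control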
Shn3 inh set2 = reduces Shn3 3'UTR luciferase signal in osteoblasts; Clone20 osteoblast Shn3 3'UTR firefly luciferase, 24 h; inhibition, % at 12.5 µM; 0.52% of 360,000 active; AID 588674;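 active = mean inhibition of at least 75% with every replicate also reaching 75%; inconclusive = mean inhibition at least 75% but some replicate below; inactive = mean inhibition below 75%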;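 also: 0% = median of neutral control wells and 100% = pilot-screen positive control compound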
Jurkat NFkB inh = inhibitors of the PMA/ionomycin-induced NF-kB reporter in Jurkat cells; 0.53% of 330,000 active; inhibition, % at 4 µM; PMA/ionomycin-induced NF-kB luciferase reporter, luminescence; in the data active = inhibition above about 50%
TAG inh = reduces triacylglycerol accumulation in H9c2 cells. Nile Red lipid (TAG) fluorescence; cells loaded with 200 µM oleic acid. inhibition, % at 12.5 µM. 0.66% of 230,000 active. AID 651582;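 active = pattern-corrected inhibition of lipid staining of at least 50% with the nuclear-stain viability signal not falling by more than 50%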;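 also: 0% = DMSO wells and 100% = triacsin C control wells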
Gli-Sufu antag = blocks Gli-Sufu signaling in a luciferase reporter; Sufu-KO-LIGHT fibroblasts, Gli luciferase reporter luminescence; inhibition, % at 5 µM; 0.74% of 340,000 active; AID 588413;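 active = inhibition above about 55%, limit read from the data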;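 also: 0% = DMSO-treated cells and 100% = wells with medium but no cells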
697 NFkB conf = lowers PMA/ionomycin-induced NF-kB signal in 697 B cells; shares compounds with 697 NFkB inh; 697 B-cell NF-kB luciferase, 16 h; inhibition, % at 4 µM; 35% of 2,000 active; AID 449746; in the data active = inhibition mostly above about 28%, no sharp cut-off; inactive = mostly below about 22%
Active calls of the source: *; i = inactive; ? = inconclusive; · = no result shown.

SMILES	697 NFkB inh	aSyn UTR inh	Shn3 inh set2	Jurkat NFkB inh	TAG inh	Gli-Sufu antag	697 NFkB conf
COc1cccc2c1C(=O)O/C2=C/c1ccc2c(c1)OCO2	-342	-6	16	-63	-4	·	-446
Cc1ccc(/C=C2\SC(=S)N(CCC(=O)NNC(=O)c3cccc(O)c3)C2=O)cc1	40*	26	13	6	·	3	12
O=C(Nc1nc(-c2ccc(F)cc2)cs1)c1ccc(N2C(=O)CCC2=O)cc1	-16	-13	-3	1	8	3	·
CC(C)n1c2ccccc2c2nnc(SCC(=O)Nc3ccccc3C(=O)O)nc21	15	-1	2	16	-21	3	·
COc1ccc(NC(=O)Cn2nnc(C(=O)NCc3ccc4c(c3)OCO4)c2N)cc1	-11	-10	1	-3	·	-5	·
COc1ccc(/C=C2\SC(=S)N(CCC(=O)Nc3ccccc3C(=O)O)C2=O)cc1	15	23	7	12	·	11	·
C(=N\Nc1ccccc1)/c1nc2ccccc2s1	-313	-8	-79	-137	10	-93	-48
C[C@H](NC(=O)c1nc[nH]c1C(=O)NCCCCCNC(=O)OC(C)(C)C)c1ccccc1	-17	·	42	0	-11	-4	·
COc1ccccc1OCCNc1nc2c(c(=O)n(C)c(=O)n2C)n1C	-15	13	8	4	-29	8	·
COc1ccc(/C=N/Nc2cc(C)nc(-n3nc(C)cc3C)n2)c(OC)c1	-6	25	80	13	·	34	·
Cc1c(O)ccc(/C=N/Nc2ncccc2[N+](=O)[O-])c1O	-371	-39	55	-131	·	-108	-278
CC(C)OP(=O)(Nc1cccc2ccccc12)OC(C)C	-8	-34	9	2	-19	34	·
Cn1c(=NC(=O)CCl)sc2ccccc21	88*	-16	-17	46	·	7	79*
CCOC(=O)C1CCCc2c1[nH]c1ccc(Cl)cc21 (stereo not drawn)	-427	12	11	-27	·	5	-15
COc1ccc(-c2nc(CSCC(=O)NCc3ccco3)c(C)o2)cc1	38*	-1	18	29	-26	39	43*
Cc1cc(=O)oc2cc(OCCc3ccccc3)ccc12	-297	-50	-55	-78	·	-52	-263
Cc1ccc(CNC(=O)CN(c2ccc(C)cc2)S(=O)(=O)c2c(C)nn(C)c2C)cc1	5	-28	-21	4	·	11	·
O=C(Nc1nc(-c2ccccc2)cs1)c1ccccc1NS(=O)(=O)c1ccc(F)cc1	47*	63*	49	13	-1	53	52*
CC(C)Oc1ccc(C(=O)Nc2ccc(N(C)C)cc2)cc1	45*	-42	-20	-58	·	23	36*
Cc1cc(S(=O)(=O)NCCc2ccccc2)ccc1-n1cnnn1	-1	8	12	3	·	20	·
CCc1nnc(NC(=O)CCC(=O)NCc2ccccc2Cl)s1	7	14	7	-3	·	-3	·
C=CCOc1ccc(NC(=O)C(=O)NCCCn2ccnc2)cc1	46*	?	-29	7	·	10	34*
O=C1CC(C(=O)Nc2cccc(F)c2)n2c(nc3ccccc32)N1 (stereo not drawn)	35*	-2	4	-2	17	0	-6
CCOc1ccccc1NC(=O)N1CCC(c2nc3ccc(C)cc3[nH]2)CC1	23	9	1	13	·	5	·
CC1=C(C(=O)Nc2ccccc2)C2(CCCCC2)C(C#N)=C(SCC(N)=O)N1	-1	10	-12	4	4	0	·
SMILES	697 NFkB inh	aSyn UTR inh	Shn3 inh set2	Jurkat NFkB inh	TAG inh	Gli-Sufu antag	697 NFkB conf
c1ccc2c(c1)[nH]c1c(N3CCC4(CC3)OCCO4)ncnc12	-28	-5	18	7	·	-41	·
COc1cccc(C(=O)N/N=C/c2ccc(OC)c(COc3ccccc3C(N)=O)c2)c1	14	-18	14	-1	5	·	·
Cc1ccc(NC(=O)c2ccc3c(c2)OCCO3)cc1	-252	22	-2	-139	-8	4	-211
CCOc1ccccc1NC(=O)c1cc(S(=O)(=O)N2CCOCC2)ccc1C	-32	-12	-12	0	-81	11	·
COc1ccc(C[C@H]2CN3C(=NC[C@H]3Cc3ccccc3)N2CCNC(=O)c2ccc(C)c(Br)c2)cc1	-1	28	13	15	128	20	·
COc1ccccc1CCC(=O)Nc1ccc(OC)c(S(=O)(=O)N2CCOCC2)c1	12	·	-8	-8	-9	-2	·
N#C/C(=C\c1ccncc1)c1nc2ccccc2[nH]1	15	-77	-17	2	·	9	·
CC1(C)Cc2nc(NC3CCCCC3)c(C#N)cc2CO1	14	37	-10	0	6	3	·
Cc1ccc(C(=O)Nc2ccc(Cl)cn2)cc1S(=O)(=O)N1CCOCC1	11	-20	-16	-1	5	-8	·
CCC(=O)Nc1nc2ccccc2n1Cc1ccccc1	9	19	18	-10	·	-5	·
Cc1cc(C)c2nc(SCC(=O)Nc3ccccc3N3CCOCC3)c(C#N)cc2c1	4	0	31	8	3	1	·
O=c1[nH]c(=O)n(Cc2ccccc2)c2c1C(C(F)(F)F)(C(F)(F)F)N=C(c1ccco1)N2	-3	26	6	0	-8	16	·
COCCNC(=O)c1c(N)n(-c2cccc(C)c2)c2nc3ccccc3nc12	35*	29	16	-1	8	7	19
Cc1nc2cc(NCc3ccc(Cl)cc3)ccc2n1C	-202	-67	-27	-133	-2	-30	·
CNc1cc(C)nc(-n2nc(C)cc2C)n1	-1	-14	-8	4	·	-13	·
COc1ccc(/C=C2\SC(=S)N(CCC(=O)Nc3cccc(C(=O)O)c3)C2=O)cc1	42*	26	8	-5	-5	6	39*
CNC(C)C#Cc1c(-c2cc(OC)c(OC)c(OC)c2)noc1C (stereo not drawn)	8	-39	9	-3	12	-22	·
COc1cccc(N2CCN(c3ncnc4c3[nH]c3ccc(F)cc34)CC2C)c1 (stereo not drawn)	71*	47	96*	10	-31	91*	91*
C(=N\Nc1nc(Nc2ccccc2)nc(Nc2ccccc2)n1)/c1cccnc1	35*	-23	4	-15	42	3	30*
CN1c2ccccc2C(C)(C)C12CC(c1cccc(S(=O)(=O)N3CCCC3)c1)=NO2 (stereo not drawn)	i	40	50	-66	·	10	i
CSc1ccccc1NC(=O)c1noc2c1CCC2	-8	-103	-52	-15	·	-9	·
COC(=O)c1ccc(NC(c2ccc(Cl)cc2)P(=O)(OC)OC)cc1 (stereo not drawn)	6	-22	-18	-15	-15	5	·
COc1ccccc1/C=C/C(=O)Nc1ccc2c(c1)OCCO2	-190	-145	-37	-29	·	-41	·
COc1cc(-c2noc(C)c2C(=O)NCCO)cc(OC)c1OC	7	8	12	2	·	25	·
